Our source for the sensor-assay potency score (higher = more potent) values is the OligoGym collection.
Also: reference of the scale not given here.

The target of the first assay is FAM178A. Description: pooled miR-30 sensor sort-seq; sequence = guide strand. The following applies: shRNA.
For the sequence TATTGAAAAACACAGCTGCTAC, the sensor-assay potency score (higher = more potent) was -0.444. TTTCTTTAGAAATTCCTTGTGC gave a sensor-assay potency score (higher = more potent) of 0.466. Regarding TATGTCTTCTTGTAGTTGCTTC, the sensor-assay potency score (higher = more potent) came to 0.216. TTTTTCTTGAGAGATGTCCATT had a sensor-assay potency score (higher = more potent) of -1.17. As to TATACCATGATCTTCATGGTGC, the sensor-assay potency score (higher = more potent) is 0.577. On to TAGTTTTGTCTCCTTCTCCTTT, for which the sensor-assay potency score (higher = more potent) was -0.485. TAAGAAGCTAGTGACAACTGGA: the sensor-assay potency score (higher = more potent) is 0.82. TTTAATTGCAGACTTTTCCTGA displayed a sensor-assay potency score (higher = more potent) of 0.605. Turning to TAGACAATCTACTTCCTCCATA, the sensor-assay potency score (higher = more potent) is -0.597. Sequence TTTAGTTCTCGTTCTCTGCAGT gave a sensor-assay potency score (higher = more potent) of -0.0234.

Another assay concerns the target FAM181A. The description is as above. The following applies: shRNA.
In turn, TTAGCAAGACATTCCTCCCTGT registered a sensor-assay potency score (higher = more potent) of 0.483. TAGCAAGACATTCCTCCCTGTA: the sensor-assay potency score (higher = more potent) was -0.518. For TTGCGATGGTCCACGGAGCGGC, the sensor-assay potency score (higher = more potent) was -0.977. Consider AAGAACAAGAACAACAACTGAG, for which the sensor-assay potency score (higher = more potent) was 0.506.

The sequence AACAAGAACAACAACTGAGATT showed a sensor-assay potency score (higher = more potent) of -1.01. On the same count and under the same terms, the figure for TTTTCAGGTAGGGCTCAGCAGC is -1.38. For the sequence TTGATGTCGCTGGACGCCAGGT, the sensor-assay potency score (higher = more potent) is -1.09. Sequence TACTTCTGGGAGAAGCGCTTGA gave a sensor-assay potency score (higher = more potent) of -0.152. On to TCGGATGCCATCACCAGGGGGC, for which the sensor-assay potency score (higher = more potent) was -0.489. AAATCCAGGAGCAGCCTCCTGG came in with a sensor-assay potency score (higher = more potent) of -1.06. Consider ATCTTCACATCACTGTCGGATG, for which the sensor-assay potency score (higher = more potent) was -1.37. Sequence TTTTCTTACCCTCATAGGGAGG registered a sensor-assay potency score (higher = more potent) of -1.8.

For a further assay, the target named is FAM181B. The description is as above. As to conditions: shRNA.
Consider TTTTGTTTTAACACTTGAGGTT, for which the sensor-assay potency score (higher = more potent) came out at 0.0361. Turning to TTGGTTTCTTGACTCCTCTGGT, the sensor-assay potency score (higher = more potent) worked out at 0.637. Turning to TAAATACACTGACCTTCGCTGA, the sensor-assay potency score (higher = more potent) is -0.839. For TGAAGCTGAGTAGATCGCGGGT, the sensor-assay potency score (higher = more potent) is -0.406. Turning to TTGTTTTAACACTTGAGGTTGT, the sensor-assay potency score (higher = more potent) was 0.449. Sequence TTTGTTTTAACACTTGAGGTTG registered a sensor-assay potency score (higher = more potent) of -0.289. The sequence TTGTGATTAAACAATCCCCAAC showed a sensor-assay potency score (higher = more potent) of -1.56. The same measure, in the same setting: the figure for TCATCGTCCTCGAAACAGCAGC is -1.07; for TACACTAAATACACTGACCTTC it is -0.096; for TTCACCTTCCGCTTCGACTTGC it is 0.326.

TTGATGTTGCTGGACGCCGAGT returned a sensor-assay potency score (higher = more potent) of -1.34. The same measure, in the same setting: the value for TTCTTGACTCCTCTGGTCCAGT was -0.871.

A further assay addresses FAM194A. Described as above. The following applies: shRNA.
In the case of TTATTGTCTTCATTATATCTTG, the sensor-assay potency score (higher = more potent) was -0.455.

Sequence TAGAATATTTGTGTTGTCCCAT came in with a sensor-assay potency score (higher = more potent) of 0.0372. As to TAGAAATCTTGTCTTGTTCTAA, the sensor-assay potency score (higher = more potent) is 0.351.

Sequence TTATATCTTGCTTTATACCAGA had a sensor-assay potency score (higher = more potent) of -0.69. TACAATGTCATCAATTATCTGT yielded a sensor-assay potency score (higher = more potent) of 0.418.

TTTTCTTTTGCCTTGAGTCTGT: the sensor-assay potency score (higher = more potent) is 0.354.
